{"source": "PubChem BioAssay (EPA / NIEHS)", "note": "“And” between values parts separate entries of the source, which are not always exact repeats. Equal values may be shown once. The source made the active and inactive calls. The calls were made as follows: active = hit-call score of the fitted dose curve at least 0.9, where 1 is the maximum; inactive = score below 0.9."}
{"read-out": "Interferon-gamma inducible Protein 10 (IP10), CXCL10 (gene 3627)", "assay": "BSK_BE3C_IP10: BioMAP Diversity Plus: BE3C Assay for Interferon-gamma inducible Protein 10 (IP10) Biomarker Activity (AID 2283034)", "details": "primary human bronchial epithelial cells; actives raise or lower the signal", "how_it_was_run": "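Chemical is dosed onto human lung bronchial epithelial primary cells, cultures are incubated 24 h, and IP-10 is then quantified by ELISA. Gain or loss of signal is fitted in both directions relative to DMSO.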"}
{"smiles": "COc1ccc(C(=O)c2ccccc2)c(O)c1", "outcome": "inactive"}
{"smiles": "CC(C)CCCCCOC(=O)CS", "outcome": "inactive"}
{"smiles": "Nc1ccc(C(=O)O)cc1", "outcome": "inactive"}
{"smiles": "CC(Cl)COP(=O)(OCC(C)Cl)OCC(C)Cl", "note": "(centres undefined)", "outcome": "inactive"}
{"smiles": "CCc1cccc(C)c1N(C(=O)CS(=O)(=O)O)C(C)COC", "note": "(centres undefined)", "outcome": "inactive"}
{"smiles": "CCCCCCCCC(CO)CCCCCC", "note": "(centres undefined)", "AC50": "2.01 µM (active)"}
{"smiles": "CC1=CC=C(C(C)C)CC1", "outcome": "inactive"}
{"smiles": "C=CC(=O)OCCCCCCCC(C)C", "outcome": "inactive"}
{"smiles": "Fc1ccc(Br)cc1", "outcome": "inactive"}
{"smiles": "CCCCCCCCCCCC(C)=O", "AC50": "20 µM (active)"}
{"smiles": "C=CC(=O)NCOCCCC", "outcome": "inactive"}
{"smiles": "CC(C)[N+](C)(CCOC(=O)C1c2ccccc2Oc2ccccc21)C(C)C", "outcome": "inactive"}
{"smiles": "Oc1c(Cl)cc(Cl)c(Cl)c1Cl", "AC50": "20 µM (active)"}
{"smiles": "C=C(C)C(=O)OCCCCCCCCCCCC", "outcome": "inactive"}
{"smiles": "Clc1cc(Cl)c(Cl)c(Cl)c1Cl", "outcome": "inactive"}
{"smiles": "CCOC(=O)/C=C\\C(=O)OCC", "outcome": "inactive"}
{"smiles": "CC(C)C(=O)OCCc1ccccc1", "outcome": "inactive"}
{"smiles": "CCOC(=O)C1=NN(c2ccc(Cl)cc2Cl)C(C)(C(=O)OCC)C1", "note": "(centres undefined)", "outcome": "inactive"}
{"smiles": "C=CCCCCCCCCC=O", "outcome": "inactive"}
{"smiles": "Nc1nc(N)nc(-c2ccccc2)n1", "outcome": "inactive"}
{"smiles": "c1ccc(Nc2cccc3ccccc23)cc1", "AC50": "29.1 µM (active) and 30.6 µM (active)"}
{"smiles": "CCCCCCOC(=O)CCCCC(=O)OCCCCCC", "outcome": "inactive"}
{"smiles": "COC(OC)(C(=O)c1ccccc1)c1ccccc1", "outcome": "inactive"}
{"smiles": "Cc1c(O)cccc1O", "outcome": "inactive"}
{"smiles": "CC/C=C\\C/C=C\\C/C=C\\CCCCCCCC(=O)OC", "AC50": "11.8 µM (active)"}
{"smiles": "CC(c1cc(C(C)(C)C)cc(C(C)(C)C)c1O)c1cc(C(C)(C)C)cc(C(C)(C)C)c1O", "outcome": "inactive"}
{"smiles": "O=C(Oc1ccccc1)c1ccccc1C(=O)Oc1ccccc1", "outcome": "inactive"}
{"smiles": "CCCCCCCO", "outcome": "inactive"}
{"smiles": "C=CC(=O)OCC(C)OCC(C)OCC(C)OC(=O)C=C", "note": "(centres undefined)", "AC50": "30.6 µM (active)"}
{"read-out": "Monokine induced gamma interferon (MIG), CXCL9 (gene 4283)", "assay": "BSK_BE3C_MIG: BioMAP Diversity Plus: BE3C Assay for Monokine induced gamma interferon (MIG) Biomarker Activity (AID 2283035);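 as to outcome: MIG protein measured by ELISA in BE3C cultures after 24 h of dosing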", "details": "primary human bronchial epithelial cells; actives raise or lower the signal", "how_it_was_run": "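MIG level was determined by ELISA after 24 h chemical treatment of primary human bronchial epithelial cells. Values were fitted bidirectionally with DMSO as the negative control and activity baseline.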"}
{"smiles": "COc1ccc(C(=O)c2ccccc2)c(O)c1", "outcome": "inactive"}
{"smiles": "CC(C)CCCCCOC(=O)CS", "outcome": "inactive"}
{"smiles": "Nc1ccc(C(=O)O)cc1", "outcome": "inactive"}
{"smiles": "CC(Cl)COP(=O)(OCC(C)Cl)OCC(C)Cl", "note": "(centres undefined)", "outcome": "inactive"}
{"smiles": "CCc1cccc(C)c1N(C(=O)CS(=O)(=O)O)C(C)COC", "note": "(centres undefined)", "outcome": "inactive"}
{"smiles": "CCCCCCCCC(CO)CCCCCC", "note": "(centres undefined)", "outcome": "inactive"}
{"smiles": "CC1=CC=C(C(C)C)CC1", "outcome": "inactive"}
{"smiles": "C=CC(=O)OCCCCCCCC(C)C", "outcome": "inactive"}
{"smiles": "Fc1ccc(Br)cc1", "outcome": "inactive"}
{"smiles": "CCCCCCCCCCCC(C)=O", "outcome": "inactive"}
{"smiles": "C=CC(=O)NCOCCCC", "outcome": "inactive"}
{"smiles": "CC(C)[N+](C)(CCOC(=O)C1c2ccccc2Oc2ccccc21)C(C)C", "outcome": "inactive"}
{"smiles": "Oc1c(Cl)cc(Cl)c(Cl)c1Cl", "outcome": "inactive"}
{"smiles": "C=C(C)C(=O)OCCCCCCCCCCCC", "outcome": "inactive"}
{"smiles": "Clc1cc(Cl)c(Cl)c(Cl)c1Cl", "outcome": "inactive"}
{"smiles": "CCOC(=O)/C=C\\C(=O)OCC", "outcome": "inactive"}
{"smiles": "CC(C)C(=O)OCCc1ccccc1", "outcome": "inactive"}
{"smiles": "CCOC(=O)C1=NN(c2ccc(Cl)cc2Cl)C(C)(C(=O)OCC)C1", "note": "(centres undefined)", "outcome": "inactive"}
{"smiles": "C=CCCCCCCCCC=O", "outcome": "inactive"}
{"smiles": "Nc1nc(N)nc(-c2ccccc2)n1", "outcome": "inactive"}
{"smiles": "c1ccc(Nc2cccc3ccccc23)cc1", "outcome": "inactive"}
{"smiles": "CCCCCCOC(=O)CCCCC(=O)OCCCCCC", "outcome": "inactive"}
{"smiles": "COC(OC)(C(=O)c1ccccc1)c1ccccc1", "outcome": "inactive"}
{"smiles": "Cc1c(O)cccc1O", "outcome": "inactive"}
{"smiles": "CC/C=C\\C/C=C\\C/C=C\\CCCCCCCC(=O)OC", "AC50": "29.6 µM (active)"}
{"smiles": "CC(c1cc(C(C)(C)C)cc(C(C)(C)C)c1O)c1cc(C(C)(C)C)cc(C(C)(C)C)c1O", "outcome": "inactive"}
{"smiles": "O=C(Oc1ccccc1)c1ccccc1C(=O)Oc1ccccc1", "outcome": "inactive"}
{"smiles": "Oc1ccc(/C=C/c2cc(O)cc(O)c2)cc1", "outcome": "inactive"}
{"smiles": "CCCCCCCO", "outcome": "inactive"}
{"smiles": "C=CC(=O)OCC(C)OCC(C)OCC(C)OC(=O)C=C", "note": "(centres undefined)", "outcome": "inactive"}
